Measured values taken from PubChem BioAssay (EPA / NIEHS).
The source made the active and inactive calls. How the source made its calls: active means hit-call score of the fitted dose curve at least 0.9, where 1 is the maximum; inactive means score below 0.9.

Legend:
[1] = ATG_DR4_LXR_CIS: Attagene CIS-FACTORIAL HepG2 Assay for human Liver X Receptor (LXR), DR4 submotif (AID 2282929); settings: HepG2 Attagene DR4 cis-reporter, mRNA transcription; AC50: actives raise or lower the signal unless noted; outcome: actives raise or lower the signal unless noted
In short: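 The endpoint is DR4-element-driven reporter transcripts after 24 h chemical exposure of transfected HepG2 cells. These were measured via RT-PCR and capillary electrophoresis, and gain or loss of signal was fitted relative to DMSO controls.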

[2] = molecular target: Aryl hydrocarbon receptor (Homo sapiens) (UniProt P35869); assay: ATG_Ahr_CIS: Attagene CIS-FACTORIAL HepG2 Assay for human Aryl Hydrocarbon Receptor (Ahr) (AID 2282930); settings: HepG2 AhR cis-factorial reporter transcription; actives raise or lower the signal
Aryl hydrocarbon receptor (Homo sapiens), sequence (P35869 whole entry, looked up): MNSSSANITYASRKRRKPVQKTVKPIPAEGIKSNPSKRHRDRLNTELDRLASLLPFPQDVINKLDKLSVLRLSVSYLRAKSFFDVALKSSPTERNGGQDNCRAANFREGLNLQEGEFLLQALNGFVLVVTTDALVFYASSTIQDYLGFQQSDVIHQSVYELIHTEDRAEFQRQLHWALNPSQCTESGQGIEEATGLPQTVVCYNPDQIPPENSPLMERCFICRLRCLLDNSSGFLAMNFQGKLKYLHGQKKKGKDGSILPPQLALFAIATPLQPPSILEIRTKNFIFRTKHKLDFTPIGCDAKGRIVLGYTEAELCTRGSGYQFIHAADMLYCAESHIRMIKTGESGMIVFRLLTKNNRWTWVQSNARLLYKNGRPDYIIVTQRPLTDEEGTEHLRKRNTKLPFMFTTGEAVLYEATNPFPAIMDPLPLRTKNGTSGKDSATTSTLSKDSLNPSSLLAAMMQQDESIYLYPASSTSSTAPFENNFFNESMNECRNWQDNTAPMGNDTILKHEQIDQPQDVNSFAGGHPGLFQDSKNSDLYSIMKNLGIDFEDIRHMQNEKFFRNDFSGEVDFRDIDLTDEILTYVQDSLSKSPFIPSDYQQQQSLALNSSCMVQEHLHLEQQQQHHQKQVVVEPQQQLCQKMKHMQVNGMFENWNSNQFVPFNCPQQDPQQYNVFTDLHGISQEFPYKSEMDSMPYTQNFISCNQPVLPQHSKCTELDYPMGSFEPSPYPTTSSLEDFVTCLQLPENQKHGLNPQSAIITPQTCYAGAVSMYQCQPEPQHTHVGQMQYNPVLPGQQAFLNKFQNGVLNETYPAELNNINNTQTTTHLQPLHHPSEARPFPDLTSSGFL
In short: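 HepG2, transient MRTU (cis) transfection, 24 h exposure. RNA → cDNA → PCR → 6-FAM primer extension → HpaI 2 h 37 C → CE. Fit: bidirectional, DMSO baseline.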

[3] = ATG_AP_1_CIS: Attagene CIS-FACTORIAL HepG2 Assay for human Activator Protein 1 (AP-1) (AID 2282931); settings: HepG2 Attagene cis-factorial AP-1 reporter mRNA; actives raise or lower the signal
In short: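 Readout is reporter transcript level from endogenous transcription factor activity, quantified by RT-PCR with fluorescent primer extension and capillary electrophoresis. Transiently transfected HepG2 cells, 24 h exposure. Curves fitted both directions versus DMSO.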

[4] = ATG_BRE_CIS: Attagene CIS-FACTORIAL HepG2 Assay for human Bone Morphogenetic Protein (BMP) Response Element (BRE) (AID 2282933); settings: HepG2 BMP response element reporter, Attagene transcription factor profiling; actives raise or lower the signal
In short: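 After a 24 h chemical treatment, transiently transfected HepG2 cells were lysed for RNA; reporter transcripts were quantified by fluorescent RT-PCR and capillary electrophoresis, normalised to DMSO.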

[5] = molecular target: Retinoic acid receptor alpha (Homo sapiens) (UniProt P10276); assay: ATG_DR5_RAR_CIS: Attagene CIS-FACTORIAL HepG2 Assay for human Retinoic Acid Receptor Alpha (RARE), DR5 submotif (AID 2282934); settings: HepG2 Attagene cis-factorial RARE DR5 reporter, mRNA; actives raise or lower the signal
Retinoic acid receptor alpha (Homo sapiens), sequence (P10276 whole entry, looked up): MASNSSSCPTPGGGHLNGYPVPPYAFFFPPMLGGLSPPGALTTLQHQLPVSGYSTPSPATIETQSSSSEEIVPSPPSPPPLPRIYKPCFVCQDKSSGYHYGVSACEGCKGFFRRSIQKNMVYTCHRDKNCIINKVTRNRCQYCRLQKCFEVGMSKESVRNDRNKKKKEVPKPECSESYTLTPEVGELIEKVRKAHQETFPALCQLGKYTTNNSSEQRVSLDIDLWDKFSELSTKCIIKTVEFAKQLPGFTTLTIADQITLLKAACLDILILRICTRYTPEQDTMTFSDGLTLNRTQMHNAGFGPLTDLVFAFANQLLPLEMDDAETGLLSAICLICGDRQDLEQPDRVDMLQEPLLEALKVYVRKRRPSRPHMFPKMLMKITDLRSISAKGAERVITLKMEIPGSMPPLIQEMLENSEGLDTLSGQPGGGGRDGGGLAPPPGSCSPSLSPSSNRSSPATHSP
In short: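 HepG2, transient cis-reporter transfection, 24 h exposure. mRNA readout: RT-PCR, FAM label, HpaI cut, capillary electrophoresis. DMSO baseline, gain/loss fitting.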

[6] = molecular target: Transcription factor E2F1 (Homo sapiens) (UniProt Q01094); assay: ATG_E2F_CIS: Attagene CIS-FACTORIAL HepG2 Assay for human E2F Transcription Factor 1 (AID 2282935); settings: HepG2 Attagene cis-reporter, E2F reporter RNA transcripts; actives raise or lower the signal
Transcription factor E2F1 (Homo sapiens), sequence (Q01094 whole entry, looked up): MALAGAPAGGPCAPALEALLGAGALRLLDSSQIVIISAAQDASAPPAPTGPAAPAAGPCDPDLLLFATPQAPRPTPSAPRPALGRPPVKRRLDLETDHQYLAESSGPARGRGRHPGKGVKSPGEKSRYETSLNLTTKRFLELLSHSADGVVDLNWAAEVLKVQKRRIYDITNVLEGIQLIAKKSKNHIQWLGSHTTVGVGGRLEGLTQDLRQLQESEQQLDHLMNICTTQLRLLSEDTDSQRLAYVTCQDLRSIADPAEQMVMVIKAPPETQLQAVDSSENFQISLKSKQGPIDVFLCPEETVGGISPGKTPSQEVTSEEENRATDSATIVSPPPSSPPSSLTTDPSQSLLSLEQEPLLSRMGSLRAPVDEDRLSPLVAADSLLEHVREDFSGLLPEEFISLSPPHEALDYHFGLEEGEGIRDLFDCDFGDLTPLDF
In short: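 Total RNA from 24 h-treated, reporter-transfected HepG2 cells undergoes DNase I treatment, oligo(dT) reverse transcription, PCR and 6-FAM primer extension before capillary electrophoresis.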

[7] = ATG_E_Box_CIS: Attagene CIS-FACTORIAL HepG2 Assay for human Enhancer Box (E-box) (AID 2282936); settings: HepG2 E-box cis-reporter transcription, actives raise or lower the signal
In short: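 DMSO served as negative control and baseline for bidirectional fitting. Human hepatoma HepG2 cells, transiently transfected with cis-reporter constructs, were dosed 24 h; reporter mRNA read by RT-PCR and capillary electrophoresis.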

[8] = ATG_M_61_CIS: Attagene CIS-FACTORIAL HepG2 Assay for M61 Transcription Factor (Internal Marker) (AID 2282937); settings: HepG2 Attagene CIS-FACTORIAL M61 internal marker reporter; actives raise or lower the signal
In short: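 Readout is reporter mRNA by RT-PCR, fluorescent primer extension and capillary electrophoresis, with gain or loss fitted relative to DMSO. Transfected HepG2 cells carrying endogenous-TF-driven cis reporters were exposed to chemicals for 24 hours.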

[9] = ATG_EGR_CIS: Attagene CIS-FACTORIAL HepG2 Assay for human Early Growth Response 1 (EGR1) (AID 2282938); settings: HepG2 Attagene CIS-FACTORIAL EGR reporter mRNA; actives raise or lower the signal
In short: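 After 24 h compound exposure, RNA from reporter-transfected HepG2 cells was reverse-transcribed, PCR-amplified, fluorescently labelled and resolved by capillary electrophoresis. EGR1 reporter transcript changes, up or down, were fitted against DMSO, reflecting endogenous transcription-factor activity.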

[10] = ATG_ERE_CIS: Attagene CIS-FACTORIAL HepG2 Assay for Estrogen Response Element (ERE) (AID 2282940); settings: HepG2 ERE cis-reporter, Attagene RNA transcript; actives raise or lower the signal
In short: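 Measuring endogenous transcription factor output, the assay doses transfected HepG2 cells for 24 hours and quantifies reporter transcripts by fluorescent RT-PCR and capillary electrophoresis, with DMSO as baseline.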

[11] = ATG_Ets_CIS: Attagene CIS-FACTORIAL HepG2 Assay for human Erythroblast Transformation Specific (ETS) (AID 2282941); settings: HepG2 ETS cis-reporter transcription; AC50: actives raise or lower the signal unless noted; outcome: actives raise or lower the signal unless noted
In short: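 Human HepG2 hepatoma cells were transiently transfected with promoter-driven reporter constructs and treated for 24 hours. Reporter transcripts were quantified by RT-PCR with fluorescent primer extension; bidirectional curve fitting used DMSO as reference.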

[12] = ATG_FoxO_CIS: Attagene CIS-FACTORIAL HepG2 Assay for human Forkhead box O (FoxO) (AID 2282943); settings: HepG2 Attagene cis-reporter, FoxO element, mRNA; actives raise or lower the signal
In short: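 Human hepatoma HepG2 cells carry transiently introduced reporter transcription units controlled by cis promoter elements. Chemical treatment lasted 24 h, and mRNA signal was compared with DMSO.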

[13] = ATG_GATA_CIS: Attagene CIS-FACTORIAL HepG2 Assay for human GATA Binding Protein (AID 2282944); settings: HepG2 GATA cis-element reporter, Attagene multiplex mRNA; actives raise or lower the signal
In short: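 Measures endogenous transcription factor-driven reporter mRNA in HepG2 cells transiently carrying cis-regulated constructs. 24 h dosing; RNA via oligo(dT) reverse transcription, PCR, HpaI digestion, capillary electrophoresis; fitted relative to DMSO.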

[14] = ATG_GLI_CIS: Attagene CIS-FACTORIAL HepG2 Assay for human Zinc Finger Protein GLI1 (AID 2282945); settings: HepG2, Attagene cis-factorial reporter mRNA, GLI element; actives raise or lower the signal
In short: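 Bidirectional curve fits relative to DMSO, using reporter mRNA levels from RT-PCR plus capillary electrophoresis. Cells were HepG2 transiently carrying cis-regulated reporter constructs, harvested 24 h after dosing.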

[15] = molecular target: Bile acid receptor (Homo sapiens) (UniProt Q96RI1); assay: ATG_IR1_CIS: Attagene CIS-FACTORIAL HepG2 Assay for human Nuclear Receptor Subfamily 1 Group H Member 4 (NR1H4), IR1 submotif (AID 2282946); settings: IR1 reporter transcription, actives raise or lower the signal
Bile acid receptor (Homo sapiens), sequence (Q96RI1 whole entry, looked up, the tested form may be a part): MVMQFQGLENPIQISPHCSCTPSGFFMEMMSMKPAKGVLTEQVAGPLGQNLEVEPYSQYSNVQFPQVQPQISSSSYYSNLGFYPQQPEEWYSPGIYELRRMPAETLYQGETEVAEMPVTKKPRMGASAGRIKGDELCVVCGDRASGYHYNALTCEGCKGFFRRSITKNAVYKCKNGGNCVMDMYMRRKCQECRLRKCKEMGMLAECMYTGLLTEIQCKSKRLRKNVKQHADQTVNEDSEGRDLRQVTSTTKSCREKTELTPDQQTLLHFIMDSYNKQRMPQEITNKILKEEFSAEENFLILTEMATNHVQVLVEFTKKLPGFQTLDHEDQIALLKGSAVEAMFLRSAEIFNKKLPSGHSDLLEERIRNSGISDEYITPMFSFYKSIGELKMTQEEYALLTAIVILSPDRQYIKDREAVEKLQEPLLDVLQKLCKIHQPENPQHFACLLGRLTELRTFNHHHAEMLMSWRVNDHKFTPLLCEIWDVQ
In short: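 Cells (human HepG2) carry transiently transfected cis-promoter reporter transcription units. Compounds are incubated 24 h, total RNA is reverse-transcribed and amplified, and labelled fragments are resolved by capillary electrophoresis. Curves use DMSO as baseline.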

[16] = ATG_GRE_CIS: Attagene CIS-FACTORIAL HepG2 Assay for human Glucocorticoid Response Elements (GRE) (AID 2282947); settings: HepG2 GRE cis-reporter, Attagene multiplex mRNA; AC50: actives raise or lower the signal unless noted; outcome: actives raise or lower the signal unless noted
In short: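 Assay uses human hepatoma HepG2 cells transfected with cis-promoter reporter units, exposed 24 h. mRNA from reporters detected by RT-PCR plus capillary electrophoresis; DMSO serves as negative control and baseline.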

[17] = ATG_ISRE_CIS: Attagene CIS-FACTORIAL HepG2 Assay for human Interferon Regulatory Factor 1 (IRF1) binding to an Interferon-Stimulated Response Element (ISRE) (AID 2282948); settings: HepG2 ISRE cis-reporter (Attagene), mRNA transcription readout; actives raise or lower the signal
In short: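 Cell-based cis-reporter assay; HepG2; 24 h exposure; reporter mRNA by RT-PCR plus capillary electrophoresis fluorescence; activity in either direction scored relative to DMSO.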

[18] = ATG_M_19_CIS: Attagene CIS-FACTORIAL HepG2 Assay for M19 Transcription Factor (Internal Marker) (AID 2282939); settings: HepG2 Attagene CIS-FACTORIAL M19 internal marker reporter; actives raise or lower the signal
In short: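 In this multiplexed cell assay, transiently transfected HepG2 reporter units report endogenous transcription-factor activity; after 24 hours of treatment, labelled reporter cDNA fragments are quantified by capillary electrophoresis and fitted bidirectionally against DMSO.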

[19] = molecular target: Hepatocyte nuclear factor 3-beta (Homo sapiens) (UniProt Q9Y261); assay: ATG_FoxA2_CIS: Attagene CIS-FACTORIAL HepG2 Assay for human Forkhead box A2 (FOXA2) (AID 2282942); settings: HepG2 cis-reporter transcription factor activity, 24 h; actives raise or lower the signal
Hepatocyte nuclear factor 3-beta (Homo sapiens), sequence (Q9Y261 whole entry, looked up): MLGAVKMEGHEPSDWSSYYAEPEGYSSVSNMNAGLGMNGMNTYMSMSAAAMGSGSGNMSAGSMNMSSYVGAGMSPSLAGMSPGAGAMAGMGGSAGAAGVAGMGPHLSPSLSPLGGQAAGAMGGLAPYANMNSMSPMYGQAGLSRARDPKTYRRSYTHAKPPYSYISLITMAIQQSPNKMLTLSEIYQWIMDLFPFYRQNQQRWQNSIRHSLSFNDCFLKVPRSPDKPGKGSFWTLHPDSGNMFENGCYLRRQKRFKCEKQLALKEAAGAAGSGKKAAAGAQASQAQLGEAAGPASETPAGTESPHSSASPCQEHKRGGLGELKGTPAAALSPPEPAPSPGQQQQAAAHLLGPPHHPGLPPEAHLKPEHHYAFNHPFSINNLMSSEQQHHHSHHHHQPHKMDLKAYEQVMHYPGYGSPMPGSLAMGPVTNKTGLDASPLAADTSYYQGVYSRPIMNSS
In short: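 Endogenous transcription factor activity is captured via cis-element-driven reporter transcripts in transfected HepG2. Total RNA taken at 24 h post-dosing; labelled RT-PCR products resolved by capillary electrophoresis. Gain or loss fitted versus DMSO.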

[20] = ATG_AP_2_CIS: Attagene CIS-FACTORIAL HepG2 Assay for human Activator Protein 2 (AP-2) (AID 2282932); settings: HepG2 AP-2 cis-reporter, Attagene transcription factor profiling; AC50: actives raise or lower the signal unless noted; outcome: actives raise or lower the signal unless noted
In short: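 Step one: transient transfection of HepG2 with reporter transcription units. Step two: 24 h chemical exposure. Step three: RNA extraction, RT-PCR, labelled fragment analysis by capillary electrophoresis; DMSO serves as baseline.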

Measured: AC50

CCc1ccccc1O
active: [2] 10.3 µM
not listed: [18] | [19] | [20]
inactive: all other assays above

Nc1cc(Cl)c(-c2cc(Cl)c(N)cc2Cl)cc1Cl
active: [1] 2.65 µM | [3] 3.81 µM | [4] 21 µM
not listed: [16] | [20]
inactive: all other assays above

COC(=O)C(F)(F)C(F)(F)C(F)(F)F
not listed: [13] | [16] | [19] | [20]
inactive: all other assays above

NC(C(F)(F)F)C(F)(F)F
not listed: [13] | [20]
inactive: all other assays above

CCCCCCCCCCCCCCCCCC[N+](C)(C)Cc1ccccc1
active: [1] 12.8 µM | [2] 12.3 µM | [6] 12.8 µM | [7] 18.4 µM | [17] 12.8 µM
not listed: [4] | [16] | [20]
inactive: all other assays above

C[N+](C)(CCCNS(=O)(=O)CCC(F)(F)C(F)(F)C(F)(F)C(F)(F)C(F)(F)C(F)(F)F)CC(=O)[O-]
active: [3] 0.00657 µM | [10] 0.0122 µM
not listed: [2]
inactive: all other assays above

Clc1ccc(Nc2nnc(Cc3ccncc3)c3ccccc23)cc1
active: [3] 42 µM | [9] 16 µM
not listed: [6] | [20]
inactive: all other assays above

CCCCCC(C)OC(=O)COc1ccc(Cl)c2cccnc12 (stereo not drawn)
active: [1] 100 µM
not listed: [4] | [19] | [20]
inactive: all other assays above

Oc1cccc2c(O)cccc12
active: [2] 0.578 µM | [7] 27.3 µM | [10] 12.3 µM | [19] 0.0859 µM
not listed: [4] | [6] | [18]
inactive: all other assays above

O=C(O)c1cccc(C(=O)O)n1
not listed: [6] | [13] | [16] | [20]
inactive: all other assays above

c1cc[nH]c1
not listed: [4] | [19] | [20]
inactive: all other assays above

CC1CNCC(C)O1 (stereo not drawn)
not listed: [20]
inactive: all other assays above

CC(=O)Nc1ccc(S(N)(=O)=O)cc1
not listed: [19] | [20]
inactive: all other assays above

C=COC(=O)C(C)(C)CCCCCC
active: [10] 100 µM
not listed: [2]
inactive: all other assays above

O=C1c2ccccc2C(=O)c2c(O)c(O)cc(O)c21
active: [2] 0.303 µM | [3] 19.8 µM | [7] 8.54 µM | [10] 2.42 µM
not listed: [4] | [6] | [13]
inactive: all other assays above
